Read-out in assay [1]: Interleukin-1 alpha (IL1a), IL1A (gene 3552)
Put plainly: BSK_KF3CT_IL1a: BioMAP Diversity Plus: KF3CT Assay for Interleukin-1 alpha (IL1a) Biomarker Activity (AID 2283070). Conditions: primary human keratinocytes with fibroblasts; actives raise or lower the signal. Put shortly: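 Primary human keratinocyte plus foreskin fibroblast co-culture, dosed and measured at 24 h in 96-well plates. IL-1a level quantified by ELISA; bidirectional fit relative to DMSO.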

Read-out in assay [2]: TIMP metallopeptidase inhibitor 2 (TIMP2), TIMP2 (gene 7077)
Put plainly: BSK_KF3CT_TIMP2: BioMAP Diversity Plus: KF3CT Assay for TIMP metallopeptidase inhibitor 2 (TIMP2) Biomarker Activity (AID 2283071). As to conditions: primary human keratinocytes with fibroblasts; actives raise or lower the signal. Put shortly:
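Co-culture of human primary keratinocytes and foreskin fibroblasts, measured 24 h after chemical dosing. TIMP-2 quantified by ELISA and fitted in both directions relative to DMSO. Cytotoxicity checked in parallel cultures by SRB total-protein staining.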

Read-out in assay [3]: C-C motif chemokine 2 (Homo sapiens) (UniProt P13500)
The experiment in a line: BSK_KF3CT_MCP1: BioMAP Diversity Plus: KF3CT Assay for Monocyte Chemoattractant Protein 1 (MCP1/CCL2) Biomarker Activity (AID 2283073). Conditions: primary human keratinocytes with fibroblasts; actives raise or lower the signal. Put shortly:
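Human keratinocyte plus foreskin fibroblast primary co-culture exposed to chemical for 24 h. MCP-1 levels measured by ELISA. Bidirectional curve fitting relative to DMSO negative control as baseline.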

Read-out in assay [4]: Matrix Metallopeptidase 9 (MMP9), MMP9 (gene 4318)
Put plainly: BSK_KF3CT_MMP9: BioMAP Diversity Plus: KF3CT Assay for Matrix Metallopeptidase 9 (MMP9) Biomarker Activity (AID 2283074).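 For AC50: MMP9 protein level quantified by ELISA in the co-culture.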 Conditions: primary human keratinocytes with fibroblasts; actives raise or lower the signal. Put shortly:
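Human keratinocyte and foreskin fibroblast co-culture exposed to chemicals for 24 h; MMP9 biomarker measured by ELISA, bidirectional fitting relative to DMSO; cytotoxicity tracked by SRB total protein staining in parallel cultures.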

Read-out in assay [5]: urokinase plasminogen activator (uPA), PLAU (gene 5328)
Put plainly: BSK_KF3CT_uPA: BioMAP Diversity Plus: KF3CT Assay for urokinase plasminogen activator (uPA) Biomarker Activity (AID 2283075). As to conditions: primary human keratinocytes with fibroblasts; actives raise or lower the signal. Put shortly:
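Primary human keratinocyte/foreskin fibroblast co-culture exposed to chemical; uPA measured by ELISA at 24 h. Bidirectional fit versus DMSO, with parallel SRB total-protein staining for cytotoxicity.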

Read-out in assay [6]: CD40, CD40 (gene 958)
Put plainly: BSK_LPS_CD40: BioMAP Diversity Plus: LPS Assay for CD40 Biomarker Activity (AID 2283076). As to conditions: primary human HUVEC with PBMC; actives raise or lower the signal. Put shortly:
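Primary human umbilical vein endothelial cells co-cultured with peripheral blood mononuclear cells, LPS-stimulated, were dosed with chemical and read 24 h later. CD40 levels were measured by ELISA and fitted bidirectionally against DMSO as negative control and baseline.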

Read-out in assay [7]: E-selectin (Homo sapiens) (UniProt P16581)
The experiment in a line: BSK_LPS_Eselectin: BioMAP Diversity Plus: LPS Assay for Eselectin Biomarker Activity (AID 2283077). Conditions: primary human HUVEC with PBMC; actives raise or lower the signal. Put shortly: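 Human umbilical vein endothelial cells co-cultured with peripheral blood mononuclear cells under LPS stimulation; E-selectin measured by ELISA 24 h after chemical dosing. Activity fitted bidirectionally against DMSO as negative control and baseline.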

Read-out in assay [8]: Interleukin-8 (IL8), CXCL8 (gene 3576)
Put plainly: BSK_LPS_IL8: BioMAP Diversity Plus: LPS Assay for Interleukin-8 (IL8) Biomarker Activity (AID 2283078). As to conditions: primary human HUVEC with PBMC; actives raise or lower the signal. Put shortly: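 Human umbilical vein endothelial cells co-cultured with PBMC were stimulated with LPS; IL-8 levels were measured by ELISA 24 h after chemical dosing. Activity was fitted bidirectionally against DMSO as negative control and baseline.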

The nature of assay [9]: BSK_LPS_SRB: Viability Assessment in the BioMAP Diversity Plus: LPS Assay (AID 2283079).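 Note: total protein by sulforhodamine B absorbance as a cytotoxicity measure; measured one day after compound addition; fitted in both directions against DMSO so loss or gain of signal counts.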 Conditions: primary human HUVEC with PBMC. Put shortly:
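Human umbilical vein endothelial cells co-cultured with PBMC (LPS system) were dosed for 24 h. Total protein was stained with 0.1% sulforhodamine B after 10% TCA fixation, read at 560 nm, and fitted bidirectionally against DMSO baseline.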

Read-out in assay [10]: Interleukin-1 alpha (IL1a), IL1A (gene 3552)
Put plainly: BSK_LPS_IL1a: BioMAP Diversity Plus: LPS Assay for Interleukin-1 alpha (IL1a) Biomarker Activity (AID 2283080). Conditions: primary human HUVEC with PBMC; actives raise or lower the signal. Put shortly:
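Human umbilical vein endothelial cells co-cultured with peripheral blood mononuclear cells were LPS-stimulated and exposed to test chemicals for 24 h. IL-1 alpha was quantified by ELISA, with bidirectional curve fitting against DMSO as the negative control and baseline.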

Read-out in assay [11]: Monocyte Chemoattractant Protein-1 (MCP1), CCL2 (gene 6347)
Put plainly: BSK_LPS_MCP1: BioMAP Diversity Plus: LPS Assay for Monocyte Chemoattractant Protein-1 (MCP1) Biomarker Activity (AID 2283081).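 For AC50: secreted MCP-1 protein quantified by ELISA in culture supernatant.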 Conditions: primary human HUVEC with PBMC; actives raise or lower the signal. Put shortly: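 HUVEC plus PBMC co-culture (human primary cells, LPS system) exposed to test chemical for 24 h; MCP-1 measured by ELISA. Bidirectional curve fitting against DMSO baseline; parallel SRB total-protein staining flags overt cytotoxicity.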

The nature of assay [12]: BSK_LPS_PGE2: BioMAP Diversity Plus: LPS Assay for Prostaglandin E2 (PGE2) Biomarker Activity (AID 2283082). Conditions: primary human HUVEC with PBMC; actives raise or lower the signal. Put shortly:
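HUVEC plus human PBMC co-culture stimulated with LPS; secreted PGE2 quantified by ELISA 24 h after chemical dosing. Activity fitted bidirectionally against DMSO baseline; parallel SRB staining (0.1% SRB after 10% TCA fixation, 560 nm) flags overt cytotoxicity.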

Read-out in assay [13]: Tissue Factor, F3 (gene 2152)
The experiment in a line: BSK_LPS_TissueFactor: BioMAP Diversity Plus: LPS Assay for Tissue Factor Biomarker Activity (AID 2283084). As to conditions: primary human HUVEC with PBMC; actives raise or lower the signal. Put shortly: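 Human umbilical vein endothelial cells co-cultured with peripheral blood mononuclear cells were dosed and stimulated with LPS. Cell-surface CD142 was quantified by ELISA at 24 h. Activity was fitted bidirectionally against DMSO baseline.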

Read-out in assay [14]: Tumor necrosis factor (Homo sapiens) (UniProt P01375)
Put plainly: BSK_LPS_TNFa: BioMAP Diversity Plus: LPS Assay for Tumour Necrosis Factor alpha (TNFa) Biomarker Activity (AID 2283085).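 For AC50: TNFa protein level quantified by ELISA in the co-culture.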 As to conditions: primary human HUVEC with PBMC; actives raise or lower the signal. Put shortly:
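Human umbilical vein endothelial cells co-cultured with PBMC and stimulated with LPS. TNFa was measured by ELISA 24 h after chemical dosing, fitted bidirectionally relative to DMSO.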

Read-out in assay [15]: Vascular cell adhesion molecule 1 (VCAM1), VCAM1 (gene 7412)
The experiment in a line: BSK_LPS_VCAM1: BioMAP Diversity Plus: LPS Assay for Vascular cell adhesion molecule 1 (VCAM1) Biomarker Activity (AID 2283086). Conditions: primary human HUVEC with PBMC; actives raise or lower the signal. Put shortly:
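Human umbilical vein endothelial cells co-cultured with PBMC and stimulated with LPS; VCAM-1 measured by ELISA 24 h after dosing. Bidirectional curve fitting against DMSO baseline; cytotoxicity tracked in parallel by SRB total-protein staining.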

Read-out in assay [16]: CD38, CD38 (gene 952)
The experiment in a line: BSK_SAg_CD38: BioMAP Diversity Plus: SAg Assay for CD38 Biomarker Activity (AID 2283087). Conditions: primary human HUVEC with PBMC; actives raise or lower the signal. Put shortly: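 Human HUVEC plus PBMC co-culture stimulated with superantigen; CD38 measured by ELISA 24 h after chemical dosing. Fluorescence read-out, bidirectional fit against DMSO; cytotoxicity tracked in parallel by SRB and Alamar Blue.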

Read-out in assay [17]: CD40, CD40 (gene 958)
The experiment in a line: BSK_SAg_CD40: BioMAP Diversity Plus: SAg Assay for CD40 Biomarker Activity (AID 2283088). Conditions: primary human HUVEC with PBMC; actives raise or lower the signal. Put shortly: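 Human umbilical vein endothelial cells co-cultured with PBMC; CD40 levels measured by ELISA with fluorescence read-out 24 h after chemical dosing. Gain or loss of signal fitted bidirectionally against DMSO baseline.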

Read-out in assay [18]: CD69, CD69 (gene 969)
Put plainly: BSK_SAg_CD69: BioMAP Diversity Plus: SAg Assay for CD69 Biomarker Activity (AID 2283089).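 For AC50: cell surface CD69 protein quantified by ELISA with fluorescence detection.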 Conditions: primary human HUVEC with PBMC; actives raise or lower the signal. Put shortly: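 Values derive from bidirectional fitting relative to DMSO vehicle. Cells: umbilical vein endothelium plus peripheral blood mononuclear cells, treated 24 h before fluorescent ELISA for CD69.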

Read-out in assay [19]: Transforming growth factor beta 1 (TGFb1), TGFB1 (gene 7040)
Put plainly: BSK_KF3CT_TGFb1: BioMAP Diversity Plus: KF3CT Assay for Transforming growth factor beta 1 (TGFb1) Biomarker Activity (AID 2283072). Conditions: primary human keratinocytes with fibroblasts; actives raise or lower the signal. Put shortly:
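Human keratinocyte/foreskin fibroblast co-culture; TGF-b1 measured by ELISA 24 h after dosing, fitted bidirectionally versus DMSO. Cytotoxicity checked in parallel cultures by total protein (SRB staining, 560 nm).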

Read-out in assay [20]: Macrophage colony-stimulating factor (MCSF), CSF1 (gene 1435)
The experiment in a line: BSK_LPS_MCSF: BioMAP Diversity Plus: LPS Assay for Macrophage colony-stimulating factor (MCSF) Biomarker Activity (AID 2283083). As to conditions: primary human HUVEC with PBMC; actives raise or lower the signal. Put shortly:
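Human umbilical vein endothelial cells co-cultured with peripheral blood mononuclear cells were exposed to compound for 24 h. M-CSF levels were measured by ELISA, and bidirectional curve fitting used DMSO as the negative control and baseline.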

In PubChem BioAssay (EPA / NIEHS) one finds outcome and AC50 data, which are given here for 3 compounds.

Values joined by “and” are separate entries in the source; they are usually repeats but may differ in a detail not shown here. Equal values may be shown once. A structure can be active in one record and inactive in another. Active and inactive are the calls of the source. Rule for the calls: active = hit-call score of the fitted dose curve at least 0.9, where 1 is the maximum; inactive = score below 0.9.

Chain of Tumor necrosis factor (Homo sapiens) (P01375 whole entry, looked up): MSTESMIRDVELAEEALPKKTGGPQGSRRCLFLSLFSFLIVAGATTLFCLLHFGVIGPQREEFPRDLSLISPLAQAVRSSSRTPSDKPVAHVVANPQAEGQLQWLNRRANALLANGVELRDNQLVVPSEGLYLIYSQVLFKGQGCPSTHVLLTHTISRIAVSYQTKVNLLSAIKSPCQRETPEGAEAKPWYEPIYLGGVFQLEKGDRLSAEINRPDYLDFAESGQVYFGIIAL
Chain of E-selectin (Homo sapiens) (P16581 whole entry, looked up): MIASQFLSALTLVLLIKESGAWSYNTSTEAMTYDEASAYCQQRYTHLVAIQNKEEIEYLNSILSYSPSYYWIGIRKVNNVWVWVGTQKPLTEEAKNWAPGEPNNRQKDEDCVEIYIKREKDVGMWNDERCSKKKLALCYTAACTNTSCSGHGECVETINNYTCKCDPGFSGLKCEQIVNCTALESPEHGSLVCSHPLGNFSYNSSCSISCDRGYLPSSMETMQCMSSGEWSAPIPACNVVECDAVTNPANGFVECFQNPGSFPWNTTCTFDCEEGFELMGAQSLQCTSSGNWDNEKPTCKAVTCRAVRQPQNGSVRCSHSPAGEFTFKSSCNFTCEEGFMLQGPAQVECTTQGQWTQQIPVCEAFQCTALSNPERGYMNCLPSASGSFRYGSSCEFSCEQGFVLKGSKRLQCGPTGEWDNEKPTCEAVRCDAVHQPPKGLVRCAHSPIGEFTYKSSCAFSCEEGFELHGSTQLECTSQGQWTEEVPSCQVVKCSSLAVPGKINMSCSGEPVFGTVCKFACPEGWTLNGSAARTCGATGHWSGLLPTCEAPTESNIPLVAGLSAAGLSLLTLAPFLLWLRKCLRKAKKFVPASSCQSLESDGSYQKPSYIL

What is called AC50 is the concentration giving half of the maximal activity seen. As for `O=C(Cl)C(F)(F)C(F)(F)C(F)(F)C(F)(F)C(F)(F)C(F)(F)C(F)(F)C(F)(F)F`, the outcome in assay [1], in [3], in assay [5], in [6], in assay [7] and in assay [8] was inactive. The result in [9], in [10], in assay [12], in [13], in assay [16] and in assay [17] was inactive. For the same compound, the AC50 is 45.7 µM (active) and 50.2 µM (active) and 49.8 µM (active) in assay [2]; 54.5 µM (active) and 53.2 µM (active) in assay [3]; 43.6 µM (active) and 47.6 µM (active) and 54.8 µM (active) in [4]; 20.1 µM (active) and 48.8 µM (active) in assay [6]; 50.4 µM (active) in assay [7]; 51.2 µM (active) in assay [8]. In addition, the AC50 in assay [9] was 44.7 µM (active) and 42.3 µM (active); in assay [11], 45.7 µM (active) and 47.4 µM (active) and 54.8 µM (active); in assay [13], 39.5 µM (active) and 30 µM (active); in assay [14], 54.8 µM (active) and 48.8 µM (active) and 47.2 µM (active); in [15], 30 µM (active) and 40.7 µM (active) and 45.5 µM (active); in assay [16], 39.6 µM (active) and 30 µM (active). For the same compound, the AC50 in assay [17] is 30 µM (active) and 48.9 µM (active); in assay [18], 24.5 µM (active) and 30 µM (active) and 43.1 µM (active).
Regarding `O=C(O)C(F)(F)C(F)(F)F`, the result in [1], in assay [2], in [3], in assay [4], in [5] and in [6] was inactive. Also, the outcome in [7], in assay [8], in [9], in assay [10], in assay [11] and in assay [12] was inactive. The result in [13], in [14], in assay [15], in [16], in [17] and in assay [18] was inactive.
In the case of `CO[Si](OC)(c1ccccc1)c1ccccc1`, the result in assay [1], in [6], in assay [7], in [8], in assay [9] and in [10] was inactive. Moreover, the result in [11], in assay [12], in [20], in assay [13], in assay [14] and in [15] was inactive. In addition, the result in assay [16], in [17] and in [18] was inactive. Further, the AC50 in [2] is 30.9 µM (active); in assay [19] it was 30.1 µM (active); in assay [3], 31.6 µM (active); in assay [4], 31.3 µM (active); in [5] it was 28.9 µM (active).
